The text below walks through data of ChEMBL document CHEMBL1961873, “Compounds: GSK PKIS; Assays: Nanosyn kinase panel” (2012).

For assay [1], the target named is CDK3/Cyclin E (Homo sapiens) (UniProt P24864+Q00526). The settings on record: at 1 µM.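 Also: each figure is a mean percent inhibition of the CDK3/cyclin E complex.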
The target of assay [2] is Cyclin-dependent kinase 4 (Homo sapiens) (UniProt P11802). The settings on record: at 0.1 µM.
Assay [3] shares this target. The note with it: at 1 µM.
Assay [4] concerns the target Cyclin-dependent kinase 5 (Homo sapiens) (UniProt Q00535). The note with it: at 0.1 µM.
The target is the same in assay [5]. The note with it: at 1 µM.
Assay [6] has as its target Cyclin-dependent kinase 6 (Homo sapiens) (UniProt Q00534). The settings on record: at 0.1 µM.
For assay [7] the target is unchanged. The note with it: at 1 µM.
In assay [8] the target is Dual specificity protein kinase CLK2 (Homo sapiens) (UniProt P49760). The settings on record: at 0.1 µM.
Sequence of Dual specificity protein kinase CLK2 (Homo sapiens) (P49760 whole entry, looked up): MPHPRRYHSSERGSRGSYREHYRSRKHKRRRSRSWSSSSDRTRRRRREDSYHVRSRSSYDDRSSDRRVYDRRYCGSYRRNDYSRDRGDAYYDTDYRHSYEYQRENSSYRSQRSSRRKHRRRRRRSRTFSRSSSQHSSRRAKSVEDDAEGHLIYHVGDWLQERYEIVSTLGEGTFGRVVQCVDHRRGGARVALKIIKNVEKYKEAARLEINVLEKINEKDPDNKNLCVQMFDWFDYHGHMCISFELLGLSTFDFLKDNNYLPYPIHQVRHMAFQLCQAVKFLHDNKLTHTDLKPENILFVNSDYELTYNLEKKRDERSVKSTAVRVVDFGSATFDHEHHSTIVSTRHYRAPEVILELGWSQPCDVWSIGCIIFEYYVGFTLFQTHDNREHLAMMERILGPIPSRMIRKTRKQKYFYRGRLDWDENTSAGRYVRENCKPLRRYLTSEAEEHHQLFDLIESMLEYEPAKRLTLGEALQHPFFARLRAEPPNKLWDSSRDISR
The target is the same in assay [9]. The note with it: at 1 µM.
Assay [10] deals with Dual specificity protein kinase CLK3 (Homo sapiens) (UniProt P49761). The settings on record: at 0.1 µM.
Sequence of Dual specificity protein kinase CLK3 (Homo sapiens) (P49761 whole entry, looked up): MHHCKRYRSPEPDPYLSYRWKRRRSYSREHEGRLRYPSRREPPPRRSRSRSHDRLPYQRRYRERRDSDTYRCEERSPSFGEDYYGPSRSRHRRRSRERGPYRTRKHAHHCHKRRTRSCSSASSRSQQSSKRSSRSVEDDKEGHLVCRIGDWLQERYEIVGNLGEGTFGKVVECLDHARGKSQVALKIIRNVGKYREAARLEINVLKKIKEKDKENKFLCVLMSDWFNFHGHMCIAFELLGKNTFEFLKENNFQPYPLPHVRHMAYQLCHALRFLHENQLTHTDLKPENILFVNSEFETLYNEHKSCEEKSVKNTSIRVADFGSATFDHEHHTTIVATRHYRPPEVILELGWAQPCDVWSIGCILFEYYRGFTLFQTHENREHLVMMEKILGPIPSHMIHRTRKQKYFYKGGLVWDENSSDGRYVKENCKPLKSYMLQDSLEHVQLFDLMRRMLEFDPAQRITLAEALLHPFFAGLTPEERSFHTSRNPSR
Assay [11] shares this target. The note with it: at 1 µM.
Assay [12] has as its target Dual specificity tyrosine-phosphorylation-regulated kinase 1A (Homo sapiens) (UniProt Q13627). The note with it: at 0.1 µM.
Assay [13] shares this target. The settings on record: at 1 µM.
Assay [14] has as its target Dual specificity tyrosine-phosphorylation-regulated kinase 1B (Homo sapiens) (UniProt Q9Y463). The settings on record: at 0.1 µM.
The target is the same in assay [15]. The settings on record: at 1 µM.
For assay [16], the target named is T1, Dual specificity tyrosine-phosphorylation-regulated kinase 2 (Homo sapiens) (UniProt Q92630).
T1 sequence (whole entry): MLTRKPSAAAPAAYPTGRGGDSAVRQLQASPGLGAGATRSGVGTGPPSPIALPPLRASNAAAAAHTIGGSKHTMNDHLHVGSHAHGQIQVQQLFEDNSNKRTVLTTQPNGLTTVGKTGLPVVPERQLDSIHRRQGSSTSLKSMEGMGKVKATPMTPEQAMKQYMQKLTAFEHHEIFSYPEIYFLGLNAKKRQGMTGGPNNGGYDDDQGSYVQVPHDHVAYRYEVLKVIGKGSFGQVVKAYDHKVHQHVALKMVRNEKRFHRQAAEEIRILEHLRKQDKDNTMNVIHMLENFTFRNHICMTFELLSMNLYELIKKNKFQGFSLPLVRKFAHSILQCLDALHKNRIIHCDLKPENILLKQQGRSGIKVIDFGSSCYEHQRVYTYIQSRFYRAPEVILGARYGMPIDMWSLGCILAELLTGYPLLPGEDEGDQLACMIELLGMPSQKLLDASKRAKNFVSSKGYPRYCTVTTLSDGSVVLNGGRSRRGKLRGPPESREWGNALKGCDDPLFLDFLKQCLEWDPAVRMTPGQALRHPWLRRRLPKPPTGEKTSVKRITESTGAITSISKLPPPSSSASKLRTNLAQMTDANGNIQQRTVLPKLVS
The settings on record: at 0.1 µM.

Assay [17] concerns the target T1, Dual specificity tyrosine-phosphorylation-regulated kinase 2 (Homo sapiens). The note with it: at 1 µM.
For assay [18], the target named is Glycogen synthase kinase-3 alpha (Homo sapiens) (UniProt P49840). The note with it: at 0.1 µM.
Sequence of Glycogen synthase kinase-3 alpha (Homo sapiens) (P49840 2-483 limits assumed): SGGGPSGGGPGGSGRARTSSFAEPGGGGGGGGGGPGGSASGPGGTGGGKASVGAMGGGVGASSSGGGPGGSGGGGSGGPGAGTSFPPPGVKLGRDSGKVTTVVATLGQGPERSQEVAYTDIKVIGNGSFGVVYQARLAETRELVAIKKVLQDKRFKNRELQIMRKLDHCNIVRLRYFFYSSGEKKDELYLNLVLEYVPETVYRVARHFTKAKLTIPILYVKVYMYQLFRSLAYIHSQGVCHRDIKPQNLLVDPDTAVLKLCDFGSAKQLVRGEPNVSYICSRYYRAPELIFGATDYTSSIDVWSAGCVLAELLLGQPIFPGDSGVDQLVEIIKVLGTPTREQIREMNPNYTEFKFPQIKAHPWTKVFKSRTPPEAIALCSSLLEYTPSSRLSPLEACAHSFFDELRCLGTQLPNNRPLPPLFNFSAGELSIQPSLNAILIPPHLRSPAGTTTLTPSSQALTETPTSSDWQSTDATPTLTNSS
The target is the same in assay [19]. The note with it: at 1 µM.
For assay [20], the target named is Glycogen synthase kinase-3 beta (Homo sapiens) (UniProt P49841). The settings on record: at 0.1 µM.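 Also: values are mean percent inhibition of GSK3B activity, from the GSK Published Kinase Inhibitor Set (PKIS) screening dataset.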
Sequence of Glycogen synthase kinase-3 beta (Homo sapiens) (P49841 whole entry, looked up): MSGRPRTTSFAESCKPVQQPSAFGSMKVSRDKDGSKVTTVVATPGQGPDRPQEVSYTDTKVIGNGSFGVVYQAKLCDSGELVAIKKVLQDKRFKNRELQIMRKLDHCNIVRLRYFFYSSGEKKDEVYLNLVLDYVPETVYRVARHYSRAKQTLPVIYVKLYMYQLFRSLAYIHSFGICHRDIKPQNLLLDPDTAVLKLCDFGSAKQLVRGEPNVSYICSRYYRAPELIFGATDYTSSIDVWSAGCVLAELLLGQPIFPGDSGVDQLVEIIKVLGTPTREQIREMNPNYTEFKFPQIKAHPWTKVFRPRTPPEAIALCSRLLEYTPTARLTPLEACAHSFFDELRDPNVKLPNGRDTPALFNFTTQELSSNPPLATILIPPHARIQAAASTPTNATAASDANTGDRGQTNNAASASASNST

Structures are written as SMILES.

Sequence of Cyclin-dependent kinase 6 (Homo sapiens) (Q00534 whole entry): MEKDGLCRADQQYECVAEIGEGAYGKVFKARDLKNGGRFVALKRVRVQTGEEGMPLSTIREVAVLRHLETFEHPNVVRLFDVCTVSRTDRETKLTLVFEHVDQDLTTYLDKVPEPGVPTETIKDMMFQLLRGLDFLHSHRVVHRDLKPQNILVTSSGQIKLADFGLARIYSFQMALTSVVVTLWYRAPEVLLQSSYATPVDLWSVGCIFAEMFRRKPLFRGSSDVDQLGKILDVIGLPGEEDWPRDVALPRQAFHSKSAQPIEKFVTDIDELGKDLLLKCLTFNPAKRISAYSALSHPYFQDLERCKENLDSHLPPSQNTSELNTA
Sequence of Cyclin-dependent kinase 5 (Homo sapiens) (Q00535 whole entry, looked up): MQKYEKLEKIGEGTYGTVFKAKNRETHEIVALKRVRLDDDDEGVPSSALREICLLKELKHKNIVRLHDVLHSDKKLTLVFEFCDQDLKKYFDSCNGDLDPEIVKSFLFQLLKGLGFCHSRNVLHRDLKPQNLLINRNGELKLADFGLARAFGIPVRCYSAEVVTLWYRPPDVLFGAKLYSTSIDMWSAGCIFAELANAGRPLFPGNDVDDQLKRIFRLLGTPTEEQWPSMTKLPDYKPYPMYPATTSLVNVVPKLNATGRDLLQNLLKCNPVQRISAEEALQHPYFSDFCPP
Sequence of Dual specificity tyrosine-phosphorylation-regulated kinase 1B (Homo sapiens) (Q9Y463 whole entry, looked up): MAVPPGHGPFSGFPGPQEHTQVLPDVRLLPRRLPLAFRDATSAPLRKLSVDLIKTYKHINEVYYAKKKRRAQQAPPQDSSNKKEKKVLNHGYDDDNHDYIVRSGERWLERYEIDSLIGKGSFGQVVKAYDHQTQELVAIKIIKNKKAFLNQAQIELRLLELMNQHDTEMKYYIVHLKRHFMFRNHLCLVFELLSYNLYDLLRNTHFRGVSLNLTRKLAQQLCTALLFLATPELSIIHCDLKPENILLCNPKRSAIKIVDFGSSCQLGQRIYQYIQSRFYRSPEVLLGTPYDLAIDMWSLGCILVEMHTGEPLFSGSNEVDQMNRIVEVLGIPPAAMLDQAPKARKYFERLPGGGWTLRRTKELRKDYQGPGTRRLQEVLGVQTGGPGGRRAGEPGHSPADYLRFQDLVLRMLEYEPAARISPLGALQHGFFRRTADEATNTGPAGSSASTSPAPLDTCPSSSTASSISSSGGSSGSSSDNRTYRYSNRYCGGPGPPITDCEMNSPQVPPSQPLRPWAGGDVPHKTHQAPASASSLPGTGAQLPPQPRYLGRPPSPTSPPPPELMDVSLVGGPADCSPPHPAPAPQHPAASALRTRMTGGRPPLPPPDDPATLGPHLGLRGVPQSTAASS
Sequence of Cyclin-dependent kinase 4 (Homo sapiens) (P11802 whole entry): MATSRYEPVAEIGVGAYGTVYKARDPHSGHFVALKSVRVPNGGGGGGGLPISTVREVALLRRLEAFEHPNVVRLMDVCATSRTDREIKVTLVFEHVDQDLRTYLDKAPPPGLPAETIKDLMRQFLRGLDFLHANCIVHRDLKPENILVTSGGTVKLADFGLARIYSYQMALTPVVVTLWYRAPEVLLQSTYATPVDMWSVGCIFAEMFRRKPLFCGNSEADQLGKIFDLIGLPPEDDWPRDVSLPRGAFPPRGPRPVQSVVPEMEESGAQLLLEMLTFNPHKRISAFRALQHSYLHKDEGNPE
Sequence of CDK3/Cyclin E (Homo sapiens) (P24864 whole entry, looked up): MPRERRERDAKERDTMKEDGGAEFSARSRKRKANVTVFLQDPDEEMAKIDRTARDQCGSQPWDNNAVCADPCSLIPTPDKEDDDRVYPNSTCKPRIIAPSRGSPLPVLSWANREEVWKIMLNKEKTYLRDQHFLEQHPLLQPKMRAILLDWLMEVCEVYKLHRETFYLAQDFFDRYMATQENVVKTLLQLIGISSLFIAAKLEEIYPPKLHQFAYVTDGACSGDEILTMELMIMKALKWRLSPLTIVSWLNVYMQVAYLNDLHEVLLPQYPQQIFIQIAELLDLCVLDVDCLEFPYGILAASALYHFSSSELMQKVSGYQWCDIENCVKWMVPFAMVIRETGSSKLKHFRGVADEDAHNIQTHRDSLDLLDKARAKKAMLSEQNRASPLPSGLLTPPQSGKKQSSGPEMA
Sequence of CDK3/Cyclin E (Homo sapiens) (Q00526 whole entry, looked up): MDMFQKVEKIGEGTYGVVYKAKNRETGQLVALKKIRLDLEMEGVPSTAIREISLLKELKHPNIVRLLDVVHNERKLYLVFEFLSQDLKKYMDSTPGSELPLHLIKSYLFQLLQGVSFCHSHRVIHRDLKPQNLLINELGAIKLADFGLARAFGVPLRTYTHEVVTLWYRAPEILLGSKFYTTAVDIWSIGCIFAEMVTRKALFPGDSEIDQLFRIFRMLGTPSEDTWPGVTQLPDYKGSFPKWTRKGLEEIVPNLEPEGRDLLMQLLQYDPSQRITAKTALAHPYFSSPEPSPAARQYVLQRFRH

What is called inhibition is the relative decrease from the control value, in per cent. As to `Cc1ccc(C(=O)NC(C)C)cc1-c1ccc(C(=O)NCC2CC2)cc1`, the inhibition in [1] was -1.55%; in assay [2], -0.49%; in assay [3], 0.6%; in assay [4], 0.55%; in assay [5], 2.73%; in assay [6], -1.81%. Further, the inhibition in assay [7] was -0.75%; in [8] it was -1.1%; in assay [9], -0.78%; in assay [10], -0.64%; in assay [11], 0.67%; in assay [12], 1.18%. Also, the inhibition in assay [13] was 2.28%; in [14] it was 3.39%; in assay [15], 3.96%; in assay [16], -2.49%; in [17] it was -3.21%; in assay [18], 1.52%. Also, the inhibition in assay [19] is 3.31%; in assay [20] it was 1.46%.
For the compound `NC(=O)c1ccc(Oc2nccc(-c3c(-c4ccc(F)cc4)ncn3C3CCNCC3)n2)cc1`, the inhibition in assay [1] was 1.23%; in [2] it was 3.18%; in assay [3] it was 3.14%; in [4], 1.5%; in assay [5], 1.61%; in [6] it was -4.69%. The inhibition in assay [7] was -0.8%; in [8], 1.44%; in assay [9], 6.51%; in assay [10], 2.43%; in assay [11] it was 1.67%; in [12], 3.41%. Further, the inhibition is 5.23% in assay [13]; 0.33% in [14]; -0.41% in assay [15]; 4.43% in [16]; 9.4% in assay [17]; 2.18% in assay [18]. Besides, the inhibition in [19] worked out at 3.39%; in assay [20], 2.57%.
In the case of `COc1cc(Nc2ncc(-c3ccccc3)o2)cc(OC)c1OC`, the inhibition in assay [1] was 5.95%; in [2], 0.45%; in assay [3] it was 1.93%; in assay [4], 0.52%; in assay [5], 6.19%; in assay [6], 0.43%. Also, the inhibition was determined as 3.26% in [7]; 0.35% in assay [8]; 3.33% in assay [9]; 0.69% in assay [10]; 0.88% in assay [11]; 1.8% in assay [12]. In addition, the inhibition was 6.39% in assay [13]; 1.65% in [14]; 3.72% in assay [15]; -2.15% in assay [16]; -1.69% in assay [17]; 5.71% in assay [18]. The inhibition in assay [19] turned out to be 34.4%; in [20], 5.44%.
For the compound `NS(=O)(=O)c1ccc(Nc2cc(-c3ccc(O)c(F)c3)n[nH]2)cc1`, the inhibition in [1] was 60.1%; in assay [2] it was 3.31%; in [3] it was 23.6%; in [4], 20.1%; in [5], 68.7%; in assay [6], 21.6%. Also, the inhibition in assay [7] is 70.9%; in assay [8], 1.17%; in assay [9], 3.95%; in assay [10], -0.37%; in assay [11], 2.65%; in assay [12], 1.28%. In addition, the inhibition is 4.89% in [13]; 2.64% in assay [14]; 5.44% in [15]; -2.19% in [16]; 3.75% in [17]; 1.79% in [18]. Besides, the inhibition in assay [19] turned out to be 23.5%; in assay [20], 4.44%.
`C[C@@H](Oc1cc(-n2cnc3ccc(OC4CCN(C)CC4)cc32)sc1C(N)=O)c1ccccc1Cl`: the inhibition in assay [1] was 0.13%; in [2] it was -0.83%; in assay [3], -0.3%; in [4] it was -2.91%; in assay [5], -2.26%; in assay [6], -5.27%. The inhibition in [7] was -2.7%; in assay [8] it was 3.05%; in assay [9] it was 6.53%; in assay [10], -2.76%; in assay [11] it was -2.38%; in assay [12] it was -0.72%. In addition, the inhibition was 0.72% in [13]; -4.55% in assay [14]; -3.42% in assay [15]; 2.47% in assay [16]; 7.45% in assay [17]; -1.18% in assay [18]. Moreover, the inhibition in [19] was -0.34%; in assay [20], -1.76%.
Consider `CCc1cccc(CC)c1/C=C/c1cncc(C(=O)NC)c1`, for which the inhibition in assay [1] stood at 1.62%; in assay [2], 3.61%; in assay [3], 4.03%; in assay [4] it was 0.43%; in assay [5], 1.68%; in assay [6], 3.11%. Moreover, the inhibition in [7] is 2.84%; in assay [8], -1.55%; in [9] it was 3.8%; in [10], 1.35%; in [11] it was 1.66%; in assay [12], 1.88%. The inhibition in assay [13] is 5.03%; in assay [14], 1.08%; in assay [15], 3.49%; in assay [16], 2.13%; in assay [17], 2.5%; in assay [18], 2.14%. The inhibition in assay [19] is 6.98%; in assay [20] it was 2.21%.
As to `COc1cccc(-n2cnc3c(N/N=C/c4ccncc4)ncnc32)c1`, the inhibition in assay [1] was 0.9%; in [2] it was -6.94%; in assay [3], -4.27%; in assay [4], -3.69%; in assay [5] it was -0.49%; in assay [6] it was -0.76%. The inhibition is -8.82% in assay [7]; 3.04% in [8]; 5.72% in assay [9]; -3.93% in assay [10]; -2.92% in assay [11]; -3.39% in assay [12]. The inhibition in [13] was 2.17%; in assay [14] it was -3.26%; in assay [15], -0.65%; in assay [16] it was 0.79%; in assay [17], 2.96%; in assay [18] it was 3.64%. Besides, the inhibition in assay [19] came out at 34.7%; in assay [20], 3.02%.
